Screening data: PubChem BioAssay, National Center for Advancing Translational Sciences (NCATS)
MARV entry inh: blocks Marburg virus binding to or entry into cells; Marburg virus pseudotyped entry inhibition, cell reporter; Potency, µM (titrated, usually from 37.8 µM), actives largely listed as inhibitors; hit rate 1.8% among 300,000; AID 540276; calls by dose curve; tested in HEK293 cells
AMA1-RON2 inh: AMA1-RON2 (P. falciparum) interaction inhibition. hit rate 0.2% among 360,000. AlphaScreen AMA1-biotinylated RON2 peptide binding. Potency, µM (series often up to 58.2 µM), most hits filed as inhibitors; active = well fitted inhibition curve with a large enough effect; inconclusive = small, poorly fitted or top-dose-only effect; inactive = no such curve, though single readings can be large or run the other way; note: nearly all actives have a fitted effect of over 45% in size
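AMA1 (3D7) with his tag at 25 nM final met compounds first, then biotinylated RON2 peptide at 25 nM; detection used donor plus acceptor beads, 10 µg/mL apiece, read by AlphaScreen after 30 min at room temperature.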
CHX counter: counter-screen for Shiga toxin inhibitors: cycloheximide protein synthesis inhibition; AID 2314; hit rate 12% among 300,000; max response, %; cell reporter, cycloheximide protein synthesis inhibition counterscreen; in the data active = max response mostly above about 13%, no sharp cut-off; inactive = mostly below about 14%; note: read at 38.3 µM for the half of the compounds with a filed dose
Shiga inhibitor: Shiga toxin inhibition | Vero cells, Shiga toxin protein synthesis inhibition reporter | inhibition, % at 38.7 µM | hit rate 9.2% among 290,000; in the data active = inhibition mostly above about 28%, no sharp cut-off; inactive = mostly below about 43%
Lassa entry inh: inhibitors of Lassa virus binding or cell entry; hit rate 1.2% among 300,000; Lassa virus pseudotype entry inhibition, cell reporter; AID 540256; Potency, µM (highest dose often 37.9 µM), most hits filed as inhibitors; calls by dose curve; tested in HEK293 cells; note: nearly all actives have a fitted effect of over 50% in size
Each line names hits and unclear results; the compound was inactive in the other large screens. Many of the other results were omitted from the sample, so hits are more common in it than they were.

CCN(CC)c1ccc(/C=C2\C(=O)NC(=S)N(C)C2=O)o1	MARV entry inh inconclusive, CHX counter 45, Shiga inhibitor 110
Cc1ccc(C(=O)c2ncc[nH]2)cc1	none (no result: MARV entry inh, CHX counter, Shiga inhibitor, Lassa entry inh)
CN(C)c1ccc(C2Nc3ccccc3C(=O)N2CCCN2CCOCC2)cc1 (stereo not given)	CHX counter 31, Shiga inhibitor 43 (no result: MARV entry inh, Lassa entry inh)
O=C(Cn1[nH]c(=O)c2ccccc2c1=O)OCC(=O)c1ccc(Br)cc1	none (no result: CHX counter, Shiga inhibitor)
CCOC(=O)C1=CCN(S(=O)(=O)c2ccc(F)cc2)C1c1ccc(Cl)c(Cl)c1 (stereo not given)	none (no result: MARV entry inh, CHX counter, Shiga inhibitor, Lassa entry inh)
N#Cc1ccc(C(=O)Nc2cc3nn(-c4ccccc4)nc3cc2Cl)c(F)c1	none (no result: AMA1-RON2 inh, CHX counter, Shiga inhibitor)
N#Cc1ccc(COn2nnc3ccccc32)cc1	CHX counter 31
COCCNC(=S)N/N=C(\C)c1ccc(-n2ccnc2)cc1	MARV entry inh inconclusive
O=C(O)/C=C/C(=O)NC1CC1	none
CCC(=O)Oc1ccc2c(c1)CCC1C2CC[C@]2(C)C(OC(=O)CC)CCC12 (stereo not given in full)	none (no result: MARV entry inh, AMA1-RON2 inh, Lassa entry inh)
O=C(Nc1ccccc1Cl)C1(c2ccccc2)CC1(Cl)Cl (stereo not given)	none
CCCC(=O)N1CCN(c2nc3ccc(F)cc3s2)CC1	none (no result: MARV entry inh, AMA1-RON2 inh, CHX counter, Shiga inhibitor)
O=C(Nc1ccc2oc(-c3ccccc3)nc2c1)c1ccccc1F	CHX counter 20, Shiga inhibitor 59, Lassa entry inh inconclusive
Nc1ccc(C(=O)OCc2nc3c(ccc4ccccc43)[nH]2)cc1	MARV entry inh inconclusive, CHX counter 25, Shiga inhibitor 80, Lassa entry inh 8.9µM
CCOC(=O)C(=O)Nc1cccc(C(=O)OCC)c1	MARV entry inh inconclusive
CC(C)c1nc2ccc(C(=O)NCCCN3CCN(c4ccccc4F)CC3)cc2o1	none (no result: MARV entry inh, AMA1-RON2 inh, CHX counter, Shiga inhibitor)
Cc1cccc(C(=O)Nc2cccc3cccnc23)c1	CHX counter 45, Shiga inhibitor 70 (no result: MARV entry inh, Lassa entry inh)
COc1ccc(NC2=NC(C)(CO)CS2)cc1 (stereo not given)	CHX counter 14 (no result: MARV entry inh, Lassa entry inh)
CC(C)CNC(=O)CSc1ccc(Cl)cc1	CHX counter 14
COc1ccc(NC(=O)c2cc(S(=O)(=O)N3CCc4ccccc43)cn2C)cc1OC	none (no result: MARV entry inh, Lassa entry inh)
Cc1ccc(-c2cc(-c3ccc4c(c3)NC(=O)CO4)nc3c2COc2ccccc2-3)cc1	MARV entry inh inconclusive (no result: AMA1-RON2 inh, CHX counter, Shiga inhibitor)
Cc1ccc(NC(=S)N2CCC(c3ccc(C)cc3)C2)cc1 (stereo not given)	CHX counter 46, Shiga inhibitor 98 (no result: MARV entry inh, Lassa entry inh)
CCCC(CCC)=NNC(=O)c1ccccc1F	MARV entry inh inconclusive, Lassa entry inh inconclusive
COc1ccc(NC(=O)c2ccco2)c(OC)c1	CHX counter 42, Shiga inhibitor 74, Lassa entry inh inconclusive
CC1CC(C)CN(C(=O)c2ccc(N3CC4CC(C3)c3cccc(=O)n3C4)c([N+](=O)[O-])c2)C1 (stereo not given)	Lassa entry inh inconclusive
CC(=O)c1ccc(NC(=O)C2(c3ccccc3)CC2(Cl)Cl)cc1 (stereo not given)	MARV entry inh inconclusive, CHX counter 40.1, Shiga inhibitor 88.0
CCN1C(=O)c2cccc3c(S(=O)(=O)N(C(=O)c4cccnc4)c4ccc(OC)cc4)ccc1c23	MARV entry inh inconclusive
CCOC1=C/C(=C/c2c(N)n3nc(-c4ccccc4)sc3nc2=O)C=CC1=O	MARV entry inh inconclusive, Lassa entry inh inconclusive
CCOC(=O)CC(=O)COc1nc2cc3c(nc2o1)CCCC3	CHX counter 27, Shiga inhibitor 91
Cc1c(C(=O)N(C)c2ccccc2Cl)cnn1-c1ccccc1	CHX counter 12, Shiga inhibitor 30
COC(=O)[C@]12CCCCC=C1N(Cc1ccc3c(c1)OCO3)C(=O)[C@H](CC(=O)NCCCCc1ccccc1)C2	none (no result: MARV entry inh, CHX counter, Shiga inhibitor, Lassa entry inh)
O=C(Nc1ccc(F)cc1)/C(Cl)=C/c1ccccc1	MARV entry inh inconclusive, CHX counter 39.9, Shiga inhibitor 62.4
COc1ccc2nc(NC(=O)C3CCCO3)sc2c1 (stereo not given)	MARV entry inh inconclusive, CHX counter 65, Shiga inhibitor 101, Lassa entry inh inconclusive
COc1ccc(-c2csc(N3CCC(C(N)=O)(N4CCCCC4)CC3)n2)cc1	Lassa entry inh 23µM
O=C(CCCc1ccccc1)NC1CC(=O)N(c2ccc(Cl)cc2)C1 (stereo not given)	none (no result: MARV entry inh, AMA1-RON2 inh, CHX counter, Shiga inhibitor)
O=C(Nc1cc(Cl)ccc1Cl)c1noc2c1CCCC2	none (no result: MARV entry inh, Lassa entry inh)
Cc1ccc2nc(-c3ccc(SCC(=O)N4CCc5ccccc54)nc3)[nH]c2c1	CHX counter 56, Shiga inhibitor 121, Lassa entry inh inconclusive
Cc1ccccc1OCc1nc2ccccc2n1C	CHX counter 32 (no result: MARV entry inh, Shiga inhibitor, Lassa entry inh)
